The entries come from a sample that favours hits as a whole.
ClpP mod: qHTS Assay for Activators of ClpP; Potency, µM (titrated, usually from 57.5 µM), inactives show top-dose activity change, negative = active; AID 651965, 2013; ATP-dependent Clp protease proteolytic subunit (Bacillus subtilis (strain 168)), P80244; hit rate 1.9% among 340,000; purified B. subtilis ClpP, FRET peptide cleavage, 20 min; active = well fitted falling curve with a large enough effect; inconclusive = small, poorly fitted or top-dose-only effect; inactive = no such curve, though single readings can be large or run the other way; also: potency is read from the fitted curve at half-maximal effect; the source files actives as falling curves though it sought activators and does not explain the sign; nearly all actives have a fitted effect of over 65% in size
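ClpP 10 microg/mL final, pH 8 Tris/KCl buffer with BSA, glycerol, Tween-20; compound pinned in; FRET-FV substrate; RT 20 min; Ex320/Em430; ΔFRET vs ADEP 5.8 microM, DMSO, no enzyme.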
Glioma ERSR ind: induces the endoplasmic reticulum stress response in human glioma cells; U87-MG GRP78 promoter luciferase reporter, 16 h; Potency, µM, inactives show top-dose activation, usual class: activators; AID 602332; hit rate 0.02% among 420,000; also: potency is read from the fitted curve at half-maximal effect; series mostly up to about 76 µM; % of control where 0% means no effect; nearly all actives have a fitted effect of over 35% in size
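Stably transfected U87-MG glioma cells carrying a GRP78-based luciferase sensor; 16 h compound incubation. Luminescence end-point read 10 min after Bright-Glo addition at room temperature.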
Apoferritin bind: candidate novel general anesthetic via apoferritin binding | apoferritin/1-aminoanthracene competitive binding, fluorescence | Potency, µM (doses to about 77.5 µM), for inactives: at the top dose activity change, negative = displacement, most hits filed as inhibitors | hit rate 0.074% among 350,000 | AID 485281; also: potency is read from the fitted curve at half-maximal effect; % is scaled to controls: 0 for no effect and ±100 for the full control effect; nearly all actives have a fitted effect of over 20% in size
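Probe: 1-aminoanthracene (50% saturated, PBS). Protein: horse-spleen apoferritin, 10 uM. Incubation: 10 min, room temperature. Detection: 380 nm excitation, 535 nm emission. Analysis: normalized response, four-parameter Hill.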
N370S GC: inhibitors or activators of N370S glucocerebrosidase for Gaucher disease; N370S GC spleen homogenate, 4MU-glucoside fluorescence; hit rate 0.092% among 330,000; P04062; Potency, µM (titrated, usually from 59.4 µM), for the others: top-dose activity change, negative = inhibition, usual class: inhibitors;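 also: potency is read from the fitted curve at half-maximal effect; 0% = full enzyme activity and -100% = no enzyme basal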
CBFb RUNX1 block: blocks binding between human CBF-beta and RUNX1; AlphaScreen CBFb-His/RUNX1-biotin binding, biochemical; Potency, µM (top dose mostly 59.8 µM), for the others: at the highest dose activity, negative = inhibition, actives largely listed as inhibitors; 230,000 tested, under 10 active; also: % of control where 0% means no effect
Target sequence (Q01196 whole entry, looked up): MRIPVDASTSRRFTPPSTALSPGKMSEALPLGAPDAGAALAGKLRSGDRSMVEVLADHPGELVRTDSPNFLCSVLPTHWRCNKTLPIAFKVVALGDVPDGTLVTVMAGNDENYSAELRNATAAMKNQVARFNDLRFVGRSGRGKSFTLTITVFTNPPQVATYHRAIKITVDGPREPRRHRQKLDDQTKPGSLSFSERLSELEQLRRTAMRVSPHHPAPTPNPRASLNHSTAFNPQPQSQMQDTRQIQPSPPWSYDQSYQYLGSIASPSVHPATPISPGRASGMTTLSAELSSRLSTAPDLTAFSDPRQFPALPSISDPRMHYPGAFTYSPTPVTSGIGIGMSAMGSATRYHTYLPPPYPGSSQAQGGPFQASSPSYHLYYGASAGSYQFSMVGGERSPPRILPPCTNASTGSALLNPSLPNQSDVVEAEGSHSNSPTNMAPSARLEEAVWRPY
Target sequence (Q13951 whole entry, looked up): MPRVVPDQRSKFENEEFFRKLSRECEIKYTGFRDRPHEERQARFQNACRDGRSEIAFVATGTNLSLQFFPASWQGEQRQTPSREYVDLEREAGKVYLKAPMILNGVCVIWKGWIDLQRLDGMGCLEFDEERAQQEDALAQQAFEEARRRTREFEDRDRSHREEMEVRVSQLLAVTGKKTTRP
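Read-out: AlphaScreen. Format: His-CBF-beta with biotinylated RUNX1 (30 nM each) preincubated 20 min, compound 15 min, Ni-chelate plus streptavidin beads 90 min; room temperature throughout.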
Integrin act MD: activators of alpha7 integrin expression for muscular dystrophy; hit rate 0.064% among 350,000; alpha7betagal myoblasts, beta-gal FDG fluorescence, 48 h; Potency, µM (top dose mostly 38.3 µM), inactives show at the top dose activation, actives largely listed as activators; AID 624291;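 also: potency is read from the fitted curve at half-maximal effect; 100% = response of the positive control SU9516; nearly all actives have a fitted effect of over 60% in size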
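Alpha7betagal+/- myoblasts (passage 13) were plated 16-24 hr, then exposed to compounds (1:260 dilution of DMSO stock) for 48 hours at 37C. After MPER lysis, β-galactosidase reporter activity was read as FDG fluorescence (ex 480/em 540) after 30 minutes.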
Active calls of the source: *; ? = inconclusive; . = no result given; [ ] = dose if it differs, or a comment. Unless noted, calls follow the shape of the dose curve; as a rule, active = well fitted curve in the direction sought with a large enough effect; inconclusive = small, poorly fitted or top-dose-only effect, or another doubt; inactive = no such curve, though single readings can be large; an effect the other way counts as inactive or inconclusive.

SMILES	ClpP mod	Glioma ERSR ind	Apoferritin bind	N370S GC	CBFb RUNX1 block	Integrin act MD
COc1cc(-c2cnc3ccccc3c2)cc2c1OCCN(C(=O)CCn1nc(C)cc1C)C2	.	-1%	.	.	.	.
COc1ccc(-c2c[n+]3c4n2CCCCC4=C(c2ccc(Br)cc2)C3)cc1	22µM*	-3%	-9%	-33%	-28%	-62%
OC1(c2ccc3c(c2)CN(Cc2ccco2)CCO3)CCN(c2ccccc2F)CC1	.	1%	.	.	.	.
CCCCNC(=O)c1ccc2c(c1)NC(=O)C(CS(=O)(=O)Cc1ccc(F)cc1Cl)N2 (stereo not drawn)	40µM*	-1%	-15%	.	.	.
Cc1c(C(=O)NCCc2cccnc2)cnn1-c1nccc(-c2ccccc2F)n1	.	-1%	.	.	.	.
O=C(COC(=O)Cc1c(Cl)cccc1Cl)NCC1CCCO1 (stereo not drawn)	25µM*	-5%	-6%	-1%	-1%	-6%
COc1cc(=O)n2c(c1C(=O)N(C)Cc1nonc1C)CCN(C(=O)c1cc(C)cc(C)c1)CC2	.	7%	.	.	.	.
C=CCn1c(=NC(=O)c2ccco2)sc2cc(C(=O)OCC)ccc21	22µM*	4%	-7%	3%	4%	14%
COc1cc(OC)cc(-c2sc3ccc(OC)cc3c2-c2ccc(O)cc2)c1	?	-9%	.	.	.	-25%
N=C(N)c1ccc(OCCCOc2ccc(C(=N)N)cc2Br)c(Br)c1	.	-3%	.	.	.	.
O=C(O)CCCNC(=O)c1cncc(Br)c1	28µM*	-5%	-5%	3%	2%	0%
CO[C@H]1[C@H](NC(=O)c2ccsc2)c2ccccc2C12CCN(Cc1cc(Cl)ccc1O)CC2	.	0%	.	.	.	.
CCOc1ccc(CNC(=O)c2cnc3sc(N4CCOCC4)nn3c2=O)cc1OC	28µM*	-2%	46%	.	.	.
CNC(=O)c1ccccc1Sc1ccc2c(/C=C/c3ccccn3)n[nH]c2c1	.	-7%	.	.	.	.
Cc1ccccc1CCNC(=O)c1ccc2c(c1)c(C)c(C)n2Cc1ccccc1	32µM*	-3%	53%	.	.	.
C=CCNc1nc(N2CCCCC2)c(C#N)c2c1CN(Cc1ccccc1)CC2	28µM*	-3%	-2%	-6%	9%	-30%
COc1ccc(-c2cc(C(F)(F)F)nc(NCCc3ccccc3)n2)cc1	4%	0%	2%	.	.	.
CC(C)CC1NC(=O)N(CC(=O)N2c3ccccc3NC(=O)C2(C)C)C1=O (stereo not drawn)	-3%	-1%	-3%	1%	-14%	5.6µM*
COc1ccc(-c2nnc(-c3ccc(F)cc3)o2)cc1	-1%	-2%	0%	-3%	.	8%
O=C(Nc1ccccc1)c1snc2c(=O)[nH]cnc12	.	7%	-10%	0%	1%	6%
CCOc1cc(S(=O)(=O)NC2CC2)c(OCC)cc1-n1cnnn1	32µM*	-4%	-10%	0%	2%	-10%
O=C(NCC1(N2CCOCC2)CCCC1)c1cnn(-c2ncc3c(n2)-c2ccccc2CC3)c1C1CC1	.	-3%	.	.	.	.
COc1cccc2c(Cl)c(CC=C(Cl)Cl)c(C)nc12	10µM*	-1%	-2%	8%	18%	2%
COc1cc(=O)n2c(c1C(=O)N(C)Cc1nccs1)CCN(Cc1cccc(F)c1F)CC2	.	-3%	.	.	.	.
CC(=O)N(C(C)=O)c1nc(-c2ccccc2)cn1/N=C/c1ccccc1	32µM*	-7%	-10%	8%	4%	-23%
SMILES	ClpP mod	Glioma ERSR ind	Apoferritin bind	N370S GC	CBFb RUNX1 block	Integrin act MD
Cc1ccc(-c2ccnc(-n3ncc(C(=O)N(C)CC4CCCN(C)C4)c3C)n2)o1 (stereo not drawn)	.	0%	.	.	.	.
Cc1cc(Cl)ccc1OCC(=O)N1CCOc2ccc(CN3C[C@@H](C)O[C@@H](C)C3)cc2C1	.	-3%	.	.	.	.
CCOc1ccc(NC(=O)CCN2CCN(S(=O)(=O)c3cc(Cl)ccc3OC)CC2)cc1	28µM*	1%	-11%	-4%	13%	16%
NNC(=O)c1sc2cc(C(F)(F)F)cnc2c1-c1cccs1	.	-3%	-17%	27%	8%	8%
Nc1cccc2[nH]c(=O)c3ccccc3c12	28µM*	-1%	.	.	.	-4%
CCOC(=O)CSc1nc2c(c(-c3ccc(C)o3)c1C#N)CCCC2	28µM*	1%	-12%	?	?	7%
CCC1CN(S(=O)(=O)c2ccc3c(c2)NC(=O)CC(=O)N3)c2cc(Cl)ccc2O1 (stereo not drawn)	1%	-5%	-24%	1.6µM*	.	-9%
CCCN(CC(=O)Nc1ccc(Cl)cc1Cl)C(=O)/C=C/c1cc(OC)ccc1OC	16µM*	-4%	44%	?	-4%	-22%
CC1CCCCN1C(=O)Nc1cccc(Cl)c1 (stereo not drawn)	-1%	2%	22µM*	3%	1%	1%
COc1ccc(/C=N/NC(=O)Cc2cccs2)cc1	3%	1%	-15%	5%	2%	16%
CCOC(=O)Cc1c(C)nc2cc(-c3ccc(Cl)cc3)[nH]n2c1=O	28µM*	1%	2%	6%	2%	0%
C/C(CC(=O)Nc1cccc2c1CCCC2)=N\NC(=O)c1cccc2ccccc12	1%	-4%	-8%	-4%	-9%	10%
Cc1ccccc1CN1[C@H]2CCCC[C@@H]2OCCS1(=O)=O	-3%	-1%	.	.	.	.
NS(=O)(=O)c1ccc(N/N=C2/CCCc3ccccc32)c([N+](=O)[O-])c1	-12%	0%	-16%	7%	2%	18%
COc1ccc2[nH]c(=O)c(CN(CCO)C(=O)NCc3ccccc3)cc2c1	25µM*	-3%	-6%	-2%	0%	21%
Clc1ccccc1-c1nnc2sc(-c3ccc4c(c3)OCO4)nn12	32µM*	4%	0%	-14%	-9%	-16%[7.66 µM]
N#Cc1c(/N=C/c2ccc(-c3ccc(C(=O)O)c(Cl)c3)o2)sc2c1CCCC2	35µM*	-4%	.	.	.	0%
OC(CN1CCCCC1)c1cc(-c2ccccc2)on1 (stereo not drawn)	.	-3%	.	.	.	.
O=C(N/N=C/c1ccccc1)c1cc(=O)[nH]c2ccccc12	-16%	0%	-15%	10%	-7%	28%
Cc1cc(C)nc(N2CCC(C(=O)O)CC2)n1	20µM*	-2%	-8%	-12%	2%	15%
CC(C)(C)n1ncc2c(=O)n(Cc3ccc(F)cc3F)cnc21	.	-2%	.	.	.	.
COc1ccc2cc(CN(CCO)C(=O)c3ccc(Br)cc3)c(=O)[nH]c2c1	-19%	-3%	-11%	0%	7%	9%
CCCCNC(=O)CCCCCn1c(=O)[nH]c2cc(OC)c(OC)cc2c1=O	28µM*	-2%	-2%	6%	5%	-21%
N#CC1=C(N)Oc2cc3ccccc3cc2C1c1cccnc1 (stereo not drawn)	-1%	-7%	-10%	-20%	-1%	-11%

Screening data deposited in PubChem BioAssay by National Center for Advancing Translational Sciences (NCATS).
